Hits are enriched below; roughly 5.4% of the tested compounds scored in any of these assays.
12-hLO inh – blocks human 12-lipoxygenase activity | P18054 | purified 12-hLO, xylenol orange hydroperoxide absorbance | Potency, µM (titrated, usually from 57.1 µM), without a hit: top-dose activity change, negative = inhibition, usual class: inhibitors | 0.12% of 150,000 active; note: potency is the fitted concentration of half-maximal effect; nearly all actives have a fitted effect of over 55% in size
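Lipoxygenase turnover measured by absorbance at 573 and 405 nm after Fe-XO development. Human 12hLO 150 nM, arachidonate 40 uM, pH 7.0 Hepes buffer with detergent; 15 min compound preincubation, 30 min reaction.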
IMPase inh – cell-permeable inhibitors of inositol monophosphatase (IMPase); P97697; CHO-M1 cells, IP1 accumulation, HTRF TR-FRET ratio; inhibition (IP1 accumulation), % at 46.1 µM; 120,000 tested, under 10 active; AID 901; active = well fitted curve in the direction sought with a large enough effect in the signal ratio, not every such curve was filed as active; inconclusive = small, poorly fitted or top-dose-only effect, or a change in a side signal; inactive = no such curve, though single readings can be large or run the other way; the % refers to the signal ratio;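 note: cells stimulated with carbachol in lithium chloride buffer; plate controls were DMSO basal wells for no effect and reference inhibitor wells for full effect; higher means more IMPase inhibition seen as more IP1 and lower FRET ratio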
Target sequence (P97697 whole entry, looked up): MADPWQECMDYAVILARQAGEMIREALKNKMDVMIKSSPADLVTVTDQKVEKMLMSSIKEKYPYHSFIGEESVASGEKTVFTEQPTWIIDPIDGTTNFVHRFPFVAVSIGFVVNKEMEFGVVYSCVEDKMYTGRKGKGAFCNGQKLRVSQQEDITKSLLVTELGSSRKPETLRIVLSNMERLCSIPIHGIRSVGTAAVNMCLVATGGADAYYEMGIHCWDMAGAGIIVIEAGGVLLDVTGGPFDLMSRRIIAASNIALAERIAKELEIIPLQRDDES
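In this qHTS, compounds (final up to 46 uM) act on CHO-M1 cells that are then activated through the M1 receptor with carbachol, in pH 7.4 buffer containing 50 mM LiCl, for 30 min. IP1 accumulation is quantified by the IP-One immunoassay.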
ALOX15B inhib – 15-hLO-2 (ALOX15B) enzyme inhibition | O15296 | purified 15hLO-2, xylenol orange hydroperoxide absorbance | Potency, µM (highest dose often 57.1 µM), inactives show at the top dose activity change, negative = inhibition, actives largely listed as inhibitors | 0.56% of 110,000 active; note: potency is the fitted concentration of half-maximal effect; nearly all actives have a fitted effect of over 60% in size
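Enzyme 50 nM, AA 45 uM, 25 mM Hepes pH 7.5 + 0.01% Triton X-100; cpd preinc 15 min RT, rxn 90 min RT; stop/detect with 200 uM XO + 300 uM Fe(II) in 50 mM H2SO4, 30 min; A573/A405.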
HPGD block – HPGD (human) dehydrogenase inhibition. purified HPGD, NADH fluorescence kinetic, PGE2 substrate. Potency, µM, for inactives: top-dose activity change, negative = inhibition, hits mostly inhibitors. 4.3% of 150,000 active; active = well fitted inhibition curve with a large enough effect, not every such curve was filed as active; inconclusive = small, poorly fitted or top-dose-only effect, or another doubt; inactive = no such curve, though single readings can be large or run the other way; note: potency is the fitted concentration of half-maximal effect
Target sequence (P15428 whole entry, looked up): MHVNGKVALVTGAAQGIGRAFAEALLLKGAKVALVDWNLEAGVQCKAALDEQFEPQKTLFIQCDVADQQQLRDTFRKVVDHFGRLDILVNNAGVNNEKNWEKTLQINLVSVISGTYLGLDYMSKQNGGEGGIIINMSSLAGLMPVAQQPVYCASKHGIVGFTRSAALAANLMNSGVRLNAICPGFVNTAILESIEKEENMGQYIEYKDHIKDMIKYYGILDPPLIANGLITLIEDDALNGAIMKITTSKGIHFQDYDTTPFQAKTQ
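NADH formation kinetics: reaction with 30 uM PGE2 and 1 mM NAD+ (final), 20 nM enzyme, Tris-HCl pH 8 with Tween 20, after 15 min compound preincubation at room temperature. Fluorescence change, last versus first of five reads.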
IMPase Li cell – membrane-permeable IMPase blocker, potentiated with lithium; Potency, µM (doses to about 59.4 µM), for the others: at the top dose activity, negative = IMPase inhibition, actives largely listed as inhibitors; 0.35% of 210,000 active; CHO-M1 cells, IP1 TR-FRET (IP-One), carbachol + lithium;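 note: IP1 builds up when IMPase is blocked and the TR-FRET signal falls; potency is the fitted concentration of half-maximal effect; plate controls were basal vehicle for no effect and high inhibitor control for full effect; nearly all actives have a fitted effect of over 50% in size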
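CHO cells stably expressing M1 receptor (2000/well, cultured 16–30 h) treated 30 min at 37C with compound plus low lithium. Cytosolic IP1 by TR-FRET (665/620 ratio and 620 channel) after 10 min lysis; AC50 by Hill fit.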
PNC inhibitor – blocks assembly of the perinucleolar compartment. PC3M PTB-GFP, PNC prevalence imaging, 16 h; hits give low values. activity change (PNC), negative = inhibition, % at 10 µM. 3.1% of 140,000 active;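 active = readout at or below -70, meaning at least 70% loss of cells showing the perinucleolar compartment, a nuclear body marking cancer cells; inconclusive = readout between -30 and a set limit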;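 note: plate controls were DMSO wells for no effect and camptothecin positive control wells for full effect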
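Compounds are pinned in duplicate onto adhered PC3M cells stably expressing GFP-tagged PTB and incubated 16 h at 37 C. Cells are then fixed, nuclei stained with Hoechst, and PNC-positive cells counted.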
* = called active by the depositor; u = inconclusive; x = no result shown; [ ] = another dose, or the depositor's remark. Unless noted, calls come from the whole dose curve; as a rule, active = well fitted curve in the direction sought with a large enough effect; inconclusive = small, poorly fitted or top-dose-only effect, or another doubt; inactive = no such curve, though single readings can be large; an effect the other way counts as inactive or inconclusive. Unless noted, % is set by controls: 0 for no effect and ±100 for the full control effect.

SMILES	12-hLO inh	IMPase inh	ALOX15B inhib	HPGD block	IMPase Li cell	PNC inhibitor
N#C/C(C(=O)c1ccccc1)=C1/SC=C(N)N1c1ccccc1	-9%	3	u	20µM*	-17%[38.3 µM]	27
CCCC(=O)Nc1ccc(NC(=O)Cc2ccccc2)cn1	-3%	5	2%	-10%	-3%[38.3 µM]	-12
COc1cccc(-c2cncnc2NCc2cccs2)c1	x	x	21%	x	24%	x
Cc1cc(C)c2c(=O)[nH]n(C(C)C)c2n1	4%	6	2%	-18%	23%[38.3 µM]	u
CC(=O)Nc1ccc(NS(=O)(=O)c2ccc3[nH]c(=O)[nH]c3c2)cc1	x	x	x	x	-3%	x
Cc1[nH]c2ccccc2c1/C=N/NC(=O)C1CC1(c1ccccc1)c1ccccc1 (stereo not given)	-4%	x	x	-7%	15%	-110*
CCc1ccc2oc(C(=O)NCc3ccncc3)c(C)c2c1	2%	4	x	u	10%	u
Cc1nn(-c2cccc(C(F)(F)F)c2)c(Cl)c1/C=N/Nc1cccc(C(=O)O)c1	-19%	x	x	-27%	-3%	-19
Cn1c(=O)c2c(nc(SCc3cccnc3)n2Cc2ccc(F)cc2)n(C)c1=O	-9%	6	-5%	40µM*	21%[38.3 µM]	-5
O=C(O)CCc1ccc(-c2ccccc2)[nH]1	-2%[11.4 µM]	x	1%[11.4 µM]	-15%	-2%	x
O=C(NCCCCN1CCCC1)c1ccc(Cc2nc3ccccc3[nH]2)cc1	-1%	x	x	-10%	x	x
COc1cccc(Cn2c(=O)c(-c3cccs3)nc3cnc(N4CCN(C)CC4)nc32)c1	-4%	x	-3%	-10%	21%	x
CS(=O)(=O)c1ccc(/C=N\NC(N)=S)cc1	0%[11.4 µM]	x	-7%[11.4 µM]	-11%	1%	x
Cc1ccccc1NC(=O)c1sc2nc(N3CCOCC3)c3c(c2c1N)CC(C)(C)OC3	x	-7	x	x	x	x
Nc1ccccc1-c1n[nH]c(=S)s1	x	x	x	x	13µM*	x
CCCN1C2=C(C(=O)CC(C)(C)C2)C(c2ccc(F)cc2)C2=C1c1ccccc1C2=O (stereo not given)	0%	-5	-17%	35µM*	32%[38.3 µM]	50
O=C(O)c1cnc(-c2ccccc2)nc1Sc1ccc(Cl)cc1Cl	1%	-7	-12%	-18%	-4%[38.3 µM]	14
C=CCSc1nc(-c2ccc3c(c2)OCO3)cc(C(F)(F)F)c1C#N	-12%	-1	-15%	u	u	-96*
COc1ccc(NS(=O)(=O)c2ccc3c(c2)n(C)c(=O)n3C)cc1	1%	-3	4%	16µM*	16%[38.3 µM]	-10
Cc1ccc2nc3c(cc(C#N)c(=O)n3CCN3CCOCC3)c(=O)n2c1	-3%	17	-4%	x	x	-122*
COC(=O)C1=C(C)Nc2nnnn2C1c1cccs1 (stereo not given)	8%	1	-6%	16µM*	31%[38.3 µM]	u
Cc1ccc(C(=O)c2ccc(N3CCOCC3)c(F)c2)cc1	-11%	7	x	28µM*	20%	-5
Cc1ccc(/C=C/C(=O)N2CCN(S(=O)(=O)c3ccc(C)c(C)c3)CC2)o1	-16%	x	x	22µM*	5%	u
Cc1ccc(C)c(S(=O)(=O)NCc2ccc(C(=O)N3CCCCCC3)cc2)c1	-2%	x	x	7.1µM*	7%	u
Cc1ccc(/C=C2\SC(=S)N(CC(=O)Nc3ncc(Cc4ccccc4Cl)s3)C2=O)cc1	-3%	8	13µM*	u	7%[38.3 µM]	-30
SMILES	12-hLO inh	IMPase inh	ALOX15B inhib	HPGD block	IMPase Li cell	PNC inhibitor
CC(C)(C)NS(=O)(=O)c1ccc(-c2csnn2)s1	-6%	1	-1%	-20%	19%[38.3 µM]	15
COc1ccc(C)cc1S(=O)(=O)N(C)CC(=O)Nc1ccccc1	-2%	0	-3%	-4%	10%	-108*
CCOc1ccccc1NC(=O)N1c2ccccc2Sc2ccccc21	x	3	x	x	x	x
Oc1ccccc1C(=S)N1CCCCCC1	8%	11	-13%	8.9µM*	41%[38.3 µM]	u
CC(C)CNC(=O)c1ccc(NC(=O)c2cccs2)cc1	-1%	x	x	18µM*	2%	-3
O=C(CCS(=O)(=O)c1cc(Br)cc2c1N(C(=O)C1CC1)CC2)NCc1ccc(Cl)cc1	x	3	x	x	x	x
c1ccc(OCCSc2nnnn2-c2ccccc2)cc1	3%	10	-14%	-17%	1%[38.3 µM]	9
O=C(N/N=C\c1ccc(F)cc1)c1cc(OCC(F)(F)F)ccc1OCC(F)(F)F	-8%	4	-8%	-1%	11%[38.3 µM]	-87*
CCc1cccc(NC(=O)Cn2c(=O)n(CC(=O)NCCc3ccccc3)c(=O)c3ccccc32)c1	x	9	x	x	x	x
CCCSc1nc2c(c(=O)[nH]c(=O)n2C)n1Cc1ccc(C)cc1	-6%	0	-7%	-7%	-4%[38.3 µM]	u
COc1ccccc1NS(=O)(=O)c1cc(Cl)ccc1OC	-3%	6	-4%	-16%	0%[38.3 µM]	-114*
CC(C)CC(=O)NC1(C(F)(F)F)C(=O)Nc2c1c(=O)[nH]c(=O)n2-c1ccccc1 (stereo not given)	x	-6	x	x	x	x
Cc1cc(C)n(C(C[N+](=O)[O-])c2ccc(Cl)cc2)n1 (stereo not given)	-10%	-1	u	7.9µM*	21%[38.3 µM]	u
O=C(CCl)NCCN1C(=O)S/C(=C\c2cccnc2)C1=O	x	x	x	x	12%	x
CNC(=O)c1cc2cc(OC)ccc2oc1=N	-6%	-9	-8%	u	-5%[38.3 µM]	18
Cc1ccc(N=Cc2c(C)[nH]n(-c3nc4ccccc4[nH]3)c2=O)cc1	-2%	x	x	-16%	-8%	-81*
Oc1ccc(Cl)cc1-c1cc(-c2ccco2)[nH]n1	u	7	u	25µM*	14%[38.3 µM]	71
COC(=O)CSc1nc(-c2cccs2)ccc1C#N	-3%	u	-27%	u	25µM*	0
COc1ccc(-n2c(SC(C)C(=O)Nc3ncc(Cl)cc3Cl)nc3ccccc32)cc1 (stereo not given)	-2%	11	x	-24%	21%	-111*
Cc1ccccc1-c1ccc2ncnc(N(C)Cc3ccco3)c2c1	x	x	25%	x	20%	x
Cc1oc(-c2nc3ccccc3n2C)cc1C(=O)c1ccccc1	-2%	9	x	35µM*	-5%	-13
COc1ccc(-c2cc(C(=O)N/N=C/c3ccc(OC)c(OC)c3)[nH]n2)cc1	-4%	x	x	u	x	x
O=C1OC(Cc2ccccn2)C(O)=C1C1=NCCCN1 (stereo not given)	-2%	x	x	-4%	-2%	-83*
COc1ccc(/C=N/N2CCOCC2)cc1COc1ccc(F)cc1	x	x	x	x	10%	x

Bioassay records as filed in PubChem BioAssay.
